Data as given in ChEMBL document CHEMBL4513216, “Probing the Open Global Health Chemical Diversity Library for Multistage-Active Starting Points for Next-Generation Antimalarials” (ACS Infect Dis, 2020).
Screen size: about 69,000 compounds; about 8,600 (12%) showed an effect of 50% or more. What follows is part of a selection rich in strong results, with near analogues and random picks from the rest.

System: Plasmodium berghei
Assay: Screen against P. berghei liver stage (PbLuc), transformed with Luciferase, at 10uM
Assay type: functional, HepG2
Conditions: tested at 10 uM

SMILES | INHIBITION [%]
COCCNc1ccc(CC2CCCN(c3ncccn3)C2)nn1 (stereo unspecified) | 28.05
Cc1nc(C(C)(C)C)sc1C(=O)NCCNc1ncccc1C#N | -26.6
Cc1cc(C(=O)NC(C)CC(=O)c2ccco2)[nH]n1 (stereo unspecified) | 37.9
CC(=O)N1CCCC1CCc1ccnc(-c2cncnc2)c1 (stereo unspecified) | 27.45
CN(CCCc1ccc(C(F)(F)F)cc1)Cc1nccn1C | 66.8
CC(=O)Nc1nc(CN2CCOC(Cn3cccn3)C2)cs1 (stereo unspecified) | 31.3
CN(CCOc1ccc(F)cc1)S(=O)(=O)c1cnn(C)c1 | 21.2
Cn1cc(N2C(=O)CC[C@@H]3[C@H]2CCN3Cc2ccncc2)cn1 | -10.4
CC(C)(C)c1ncc(C(=O)NCCSc2ccccn2)c(O)n1 | 69.1
O=C(Cn1cc(Cl)cn1)N1CCCC(c2ccn[nH]2)C1 (stereo unspecified) | 28
O=C(CC1CCc2ccccc21)N1CCC(O)(c2cccnc2)CC1 (stereo unspecified) | 6.83
CN(C)CCN(C)C1CCN(C(C(=O)O)c2ccc(F)c(Cl)c2)CC1 (stereo unspecified) | 34.9
Cn1ccnc1CN1CCC2(CCC(=O)N2CCN2CCCC2)CC1 | 35.2
CN(C)C(=O)CNC(=O)CCn1ncc2c(Cl)cccc21 | -15.8
CC(=O)N1CCCC(c2nc(N(C)C)ncc2-c2ccccc2)C1 (stereo unspecified) | 9.98
CC1CN(CC2CCCC2)CCN1c1ccc2nncn2n1 (stereo unspecified) | 82.6
CS(=O)(=O)N1CCC2(CC1)CC(Oc1ccccn1)CO2 (stereo unspecified) | 10.7
CCC(=O)N1CCN(c2nc(C)nc3c(C)nn(C)c23)CC1 | 27.5
COc1cc(CN2CCCC[C@]3(C)NC(=O)CC[C@H]23)ccc1F | 23.9
N#Cc1ccc(CC(=O)N2CCC(Nc3cccnn3)CC2)cc1 | -3.7
CNCC(=O)Nc1cccc(-c2cnc(NCCS(C)(=O)=O)nc2)c1 | 45.6
CN(C)c1nc2cn(C3CC(C)(C)NC(C)(C)C3)c(=O)c-2c[nH]1 | 20.1
Cc1nc(CN2CCc3nc(N4CCCC4)nc(NC(C)C)c3C2)cs1 | 67.4

SMILES | INHIBITION [%]
CCN(C)Cc1cccc(CNC(=O)CSCc2ccncc2)c1 | 35.4
O=C(c1coc(COc2ccccc2F)n1)N1CCC[C@H]1CO | 2.611
COC(=O)CCNC(=O)c1ccc(OCc2ccccc2)nc1 | -8.91
c1cc(CNCc2ccc(-n3cncn3)nc2)cc(OC2CCCC2)c1 | 75.4
O=C(c1ccncc1)N1CCCC1C1CCN(Cc2ccccc2)CC1 (stereo unspecified) | 51.1
Cc1nc(CN2CCc3nn(C)c(=O)cc3C2)oc1C | -3.7
CCOCC(=O)N1C[C@H]2CCC[C@@]2(COC)C1 | -0.284
Cc1nc(CNCc2ccc(N3CCN(C)CC3)nc2)cs1 | 29.1
COc1coc(CN2CCCC(CCc3ccccc3F)C2)cc1=O (stereo unspecified) | 60.4
CCn1ccnc1-c1nccn1-c1ccccc1CN1CCOCC1 | 58.3
CSCCNC(=O)c1coc(COc2ccc(F)cc2)n1 | 49.5
CCc1ccc(CN2CC[C@H]3[C@H]2CC(=O)N3Cc2cccc(C)n2)o1 | 30.9
CCNc1ncc(C(=O)N[C@@H](C)[C@H](O)c2ccccc2)cn1 | 71.2
Fc1ccc(CC2CCN(Cc3cscn3)CC2)cc1 | 68.1
CN(C)C(=O)N1CCN(c2ccc3ccc(C(=O)NC4CC4)cn23)CC1 | -14.7
Cc1ccc(C(O)CNC(=O)NCc2csc(C)n2)cc1 (stereo unspecified) | -34
Cc1cc(-c2cc(N)c(=O)n(CC(=O)NC3CCCC3)n2)c(C)o1 | 18.27
CCc1nc(C2CCCN2CC(=O)Nc2cc(C)on2)no1 (stereo unspecified) | 22.3
CNCc1nc(-c2ccc3c(c2)OCO3)c[nH]1 | 8.4
O=C(CSc1ccccc1)N1C[C@@H]2CC[C@H]1CN(Cc1ccncc1)C2 | 10.4
c1cc2ccc(N3CCN(Cc4ccc5c(c4)OCO5)CC3)nc2[nH]1 | 44.7
CC(c1ccncn1)N(C)Cc1cc2cc3c(cc2[nH]c1=O)OCO3 (stereo unspecified) | 58.7
CCn1cc(NC(=O)NCC(O)COc2ccccc2)cn1 (stereo unspecified) | 60.5

SMILES | INHIBITION [%]
CN1CCOC(C(=O)Nc2nnc(Cc3ccc(F)cc3)[nH]2)C1 (stereo unspecified) | -2.71
CCCc1nc(C(C)(C)NC(=O)C2CC(=O)N(C3CCCC3)C2)no1 (stereo unspecified) | -15.5
Cc1ccc2oc(C(=O)N3CCCC(n4cccn4)C3)cc2n1 (stereo unspecified) | -32.55
O=C(CCc1ccccc1)N1CCCCC1Cn1cccn1 (stereo unspecified) | 29.4
CN(C)c1cc(CNc2ccc(S(=O)(=O)C(C)(C)C)nc2)ccn1 | -1.35
CCC(C)NC(=O)c1cc(S(=O)(=O)N2CCCC2)c(C)s1 (stereo unspecified) | 28.3
NC(=O)C1(CCCc2ccccn2)CCCN(Cc2ccncc2)C1 (stereo unspecified) | 54.5
COc1ccc(CNc2c(C)nn(C(C)C)c2C)cc1OC | 62.8
CCC1CN(CC(=O)NCCN2CCCC2)c2ccccc2S1 (stereo unspecified) | 18.3
CN(C)c1cc(C2CCCN(C(=O)c3noc4c3CCCC4)C2)ccn1 (stereo unspecified) | 65.7
O=C(c1ccc(N2CCOCC2)cc1)N1CCCC(n2ccnc2)C1 (stereo unspecified) | 41.415
CCO[C@H]1C[C@@H](O)C12CCN(C(=O)CN1CCCCCC1=O)CC2 | 24.3
Cc1occc1C(=O)N1CCC[C@]2(C[C@@H](OCc3ccccn3)CO2)C1 | 22.9
COc1ccc(CNC(C)c2ccc(Cl)c(Cl)c2)c(OC)c1OC (stereo unspecified) | 70.5
COCc1nc(C(=O)N2CCCC(n3ccnc3C)C2)cs1 (stereo unspecified) | -23.9
Cc1cc(C[C@@H]2CCC[C@H]2NCc2ccc(C(F)(F)F)cc2)on1 | 41.2
CC(C)N1CCC(c2nccnc2Nc2cnccn2)CC1 | 23.9
Cn1nc2c(cc1=O)CN(CCN1CCCC1=O)CC2 | -7.35
Cc1ccc(=O)n(CC2(O)CCN(Cc3cnc(C)nc3)CC2)n1 | 15.9
Cc1ncsc1CN1CC[C@](C)(O)[C@@H](Oc2cccc(F)c2)C1 | 33.7
Cc1cccc(Nc2ccc(C3CCN(Cc4ncc[nH]4)CC3)nc2)n1 | 36
CNc1nc(C(=O)N2CCCN(c3ccnc(C)c3)CC2)cs1 | -10.6
Cc1c(Cl)cccc1NC(=O)N1CCN(Cc2ccccn2)CC1 | 64.3

SMILES | INHIBITION [%]
Cc1nn(C)c(C)c1C1CCCN1C(=O)CCc1ccco1 (stereo unspecified) | -37.7
N#Cc1ccnc(N2CCN(Cc3cccc(F)c3)CC2)c1 | -23.7
COc1ncc(CN2C[C@@H]3C[C@@H](O)CN3C[C@@H]2Cc2ccccc2)cn1 | 33.8
COCC(=O)N1CC[C@@H]2O[C@@H](C)C[C@H]2C1 | 10.1
COc1c(CNCC(O)c2ccc(C)cc2)c(C(C)C)nn1C (stereo unspecified) | -6.14
CCCOCC(=O)NS(=O)(=O)c1ccc2c(c1)OCCCO2 | 51.6
Cc1ccc(C(=O)N2C[C@@H]3OCCN(CCN4CCCC4)[C@@H]3C2)cn1 | 19.9
COc1ccc(C2=CCN(C(=O)CN(CC(N)=O)C(C)C)CC2)cc1 | 83.2
Nc1nccc(N2C[C@@H](CN3CCCCC3)[C@@H](CO)C2)n1 | -2.39
Cn1cc(CN2C[C@@H]3COC[C@]3(COCC3CC3)C2)cn1 | 33.1
CCSc1ccc(C(=O)N2CCC3(CC2)[C@H](O)C[C@@H]3O)s1 | 16.7
O=C(CCNC(=O)c1cnccn1)Nc1ncc[nH]1 | 59.1
CCC(NC(=O)C(C)(C)C)c1ccccc1C (stereo unspecified) | 32.9
CC(C)NC(=O)c1nnn(-c2cccc(F)c2)c1C1CC1 | -18.9
CCNc1ncc(C(=O)N[C@H](C(N)=O)c2ccccc2)cn1 | 17.1
COCC(=O)N1CCCC1c1nc(O)cc(C(C)C)n1 (stereo unspecified) | 0.301
c1cc(CN2CCc3ncc(CN4CCOCC4)n3CC2)cs1 | -36
COCCN(C)C[C@@H]1CN(C(=O)C(C)(C)c2ccccc2)C[C@@H]1CO | 60.6
CN(C)Cc1ccnc(C2CCCN2Cc2cccc(F)c2F)n1 (stereo unspecified) | 15.9
CCNc1ncc(CN(CCN(C)C)Cc2ccc(C)s2)cn1 | 35
Cc1cnnn1Cc1nnn2c1CN(Cc1ccccn1)CCC2 | 42.6
CNc1cc2c(nn1)CCN(C(=O)c1cc(C)no1)C2 | -65.3
Cc1nnsc1C(=O)NCC1CCN(c2ccccn2)CC1 | 14.6

SMILES | INHIBITION [%]
Cc1ccc(CN2CCC3(CC2)CC(c2cccnc2)C(=O)N3C)o1 (stereo unspecified) | 55.4
COCCN1CCC2(CCN(Cc3ccc(OC)cc3)CC2)C1=O | 38.3
O=C(O)c1ccnc(-c2ccnc(N3CCC(F)(F)CC3)n2)c1 | 30.3
CO[C@@]1(C)C[C@@H](O)C12CCN(C(=O)c1ccccc1C(C)=O)CC2 | 40.7
COc1ccc(Cn2cc(C(C)O)nn2)cc1 (stereo unspecified) | 19.9
O=C1C(N2CC[C@@H](O)C2)CCCN1Cc1cccc(C(F)(F)F)c1 (stereo partly specified) | 77.8
c1c(CN2CCCC2)nc2n1CCN(CC1CC1)C2 | -44.4
Cc1cc(C)c2cc(CNCc3ccccc3)c3nn(C)c(=O)n3c2c1 | 73.4
CNc1ncc(-c2ccc(NC(=O)[C@@H]3CCCCN3)cc2)cn1 | 4.08
CS(=O)(=O)N1CC[C@@H]2[C@@H](CCC(=O)N2CCC2=CCCCC2)C1 | 19.4
OCC1(O)CCCN(Cc2noc(-c3ccccc3)n2)CC1 (stereo unspecified) | 41.2
CN(C)C(=O)c1cc(-c2ccccc2)[nH]n1 | -35
CN(C)S(=O)(=O)N1C[C@H]2CCC[C@@]2(COCC2CC2)C1 | 63
CC(Cc1c(F)cccc1F)NC(=O)NCc1ncnn1C (stereo unspecified) | 51.4
Cc1cccc(NC(=O)c2cncc(C3CCNCC3)n2)n1 | 15.5
CNC(=O)COC1COC2(CCN(c3cnccn3)CC2)C1 (stereo unspecified) | 36.4
OCCOCc1ncn2c1CN(Cc1cccs1)CCC2 | 21.8
O=C(CCN1CCCCO1)NCc1cn2c(n1)SCC2 | 78.4
COCCOCC(=O)NCc1ccc(N(C)C)nc1 | 26.1
